The assay in a line: loss of HEK293T viability via ATP – cell-based, plate reader, dry powder, set 10, cytotoxicity control, dose response (AID 743315).

SMILES strings stand for the structures. Measured potencies and affinities stand elsewhere. Calls of active or inactive are those of the source.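 How the source made its calls: active means cell killing, with a fitted active concentration at or below twice the top valid dose tested; inconclusive means flat curve with moderate cell loss, or an unreliable fit; inactive means effect in the rising direction, plus the rest.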

For the compound `CC(C)(C)c1ccccc1OCCn1c(=S)[nH]c2ccccc21`, the call was inactive.
Take `Cc1ccc(OCCn2cnc3ccccc32)c(C(C)C)c1`: the compound was called inactive.
Take `Cc1ccc(C(C)C)c(OCCn2c(=S)[nH]c3cccc(Cl)c32)c1`: the outcome was inactive.
With `Fc1ccc2[nH]c(=S)n(CCOc3ccccc3)c2c1`, the compound was classed as inactive.
The entry for `Fc1ccc2c(c1)[nH]c(=S)n2CCOc1ccccc1` is “inactive”; for `Cc1ccccc1OCCn1c(=S)[nH]c2ccccc21` it is “inactive”; for `S=c1[nH]c2cc(Cl)ccc2n1CCOc1ccccc1` it is “inactive”.
For `Cc1ccc(C(C)C)c(OCCn2c(=S)[nH]c3c(F)cccc32)c1`, the outcome was inactive.
Regarding `S=c1[nH]c2ccccc2n1CCOc1ccc(Cl)cc1`, the result was inactive.
With `Cc1cccc2[nH]c(=S)n(CCOc3ccccc3)c12`, the result was inactive.
As for `Cc1ccc(OCCn2c(=S)[nH]c3ccccc32)c(C)c1`, the compound was called inactive.
As to `Cc1ccc(C(C)C)c(OCCn2c(=S)[nH]c3ccc(F)cc32)c1`, the compound was called inactive.
With `COc1cccc(OCCn2c(=S)[nH]c3ccccc32)c1`, the result was inactive.
The entry for `Cc1cccc(OCCn2c(=S)[nH]c3ccccc32)c1` is “inactive”; for `Cc1ccc(C(C)C)c(OCCn2c(=S)[nH]c3c(C)cccc32)c1` it is “inactive”; for `COc1ccc(OCCn2c(=S)[nH]c3ccccc32)cc1` it is “inactive”.
Consider `Cc1ccc(C(C)C)c(OCCn2c(=S)[nH]c3ccccc32)c1`, for which the outcome was inactive.
The entry for `CC(C)c1ccccc1OCCn1c(=S)[nH]c2ccccc21` is “inactive”; for `Cc1cccc(OCCn2c(=S)[nH]c3ccc(C(F)(F)F)cc32)c1` it is “inactive”; for `CC(C)(C)c1ccc(OCCn2c(=S)[nH]c3ccccc32)cc1` it is “inactive”.
For `Fc1cccc2c1[nH]c(=S)n2CCOc1ccccc1`, the call was inactive.
The same measure for `Cc1cccc(OCCn2c(=S)[nH]c3cc(C(F)(F)F)ccc32)c1`: “inactive”; for `Cc1ccc2c(c1)[nH]c(=S)n2CCOc1ccccc1`: “inactive”; for `CC(C)c1ccccc1NCCn1c(=S)[nH]c2ccccc21`: “inactive”.

Values taken from PubChem BioAssay AID743315 (Broad Institute, 2014).
